Laboratory results published in PubChem BioAssay (Tox21).
Inconclusive results are not listed. Entries that show only a call come without a potency. The source made the active and inactive calls. The call rests on the fitted dose curve.

assay: qHTS assay to identify small molecule agonists of the AP-1 signaling pathway (AID 1159526); conditions: ME-180 (cervical carcinoma) AP-1-bla reporter, beta-lactamase FRET ratio, 5 h; series mostly up to 76.8 µM

SMILES | Potency
NC(=S)NNC(N)=S | inactive
CC(=O)OCCOC(C)=O | inactive
c1ccc2c(c1)Cc1ccccc1-2 | inactive
CCO[Si](CCC#N)(OCC)OCC | inactive
CC(C)OC(=O)COc1ccc(Cl)cc1Cl | inactive
C=CC(=O)OCCC(=O)O | inactive
CNC(=O)Oc1ccc2c(c1)[C@]1(C)CCN(C)[C@@H]1N2C | inactive
CCCCCCCCCCCC(=O)OC | inactive
CC(=O)OC1CC(C)OC(C)O1 (stereo unspecified) | inactive
CCOCC(=O)O | inactive
C=CCCCCCCCCC(=O)O | inactive
